Assay results reported in PubChem BioAssay AID504329 (Southern Research Specialized Biocontainment Screening …, 2011).
Among all 340,000 compounds or so, about 1,000 (0.29%) were called active. A selection follows. Entries with a potency or affinity are not part of this list. A number with no mark means an inactive call. Cut-off read from the data, not from the text of the source: inconclusive = inhibition above about 27% without an active follow-up result; inactive = below that.

Assay: H1N1 influenza NS1A inhibitors, functional cell based assay (AID 504329)
Settings: percent inhibition, at 12.5 µM, active compounds read high

Going from `COC(=O)c1ccc2c(c1)C(=O)/C(=C/c1ccc(C)cc1)O2` to `CSc1cccc(NC(=O)CN(C)S(=O)(=O)c2ccc(C)cc2)c1`, the inhibition falls from 0.65% to -2.41%.

Going from `CC1(C)Cc2c(cnn2-c2ccccc2)C(NC(=O)CCCn2cncn2)C1` (stereo not given) to `O=C(NCc1cnn(-c2ccccc2)c1)C1CCC(=O)N(C2CC2)C1` (stereo not given), the inhibition falls from 4.41% to -1.14%.

Compared with `Cc1ccccc1CN1CCC(n2nccc2NC(=O)CCCc2ccccc2)CC1`, `O=C(Cc1ccccc1)N/N=C/c1ccccn1` is lower in inhibition: -1.87% for the first, -2.81% for the second.

First: CC(C)C(NC(=O)C(NC(=O)C1OC2OC(C)(C)OC2C2OC(C)(C)OC12)C(C)C)C(=O)O (stereo not given)
Second: CC(C)=CCC[C@](C)(O[C@@H]1O[C@H](CO[C@@H]2OC[C@H](O[C@@H]3OC[C@@H](O)[C@H](O)[C@H]3O)[C@H](O)[C@H]2O)[C@@H](O)[C@H](O)[C@H]1O)C1CC[C@]2(C)C1[C@H](O)CC1[C@@]3(C)CC[C@H](O)C(C)(C)C3[C@@H](O)C[C@]12C (stereo not given in full)
The inhibition of the first is higher: 4.15% for the first, -10.2% for the second.

First: COc1ccccc1/C=N/NC(=S)Nc1cccnc1
Second: COc1cccc(/C=N/NC(=S)Nc2cccnc2)c1
The inhibition of the first is lower: 2.47% for the first, 8.47% for the second.

First: Fc1c(F)c(F)c(/C=N/NC(=S)Nc2cccnc2)c(F)c1F
Second: Oc1ccc(/C=N/NC(=S)Nc2cccnc2)cc1
The inhibition of the first is higher: 4.9% for the first, -2.94% for the second.

Compared with `COC(=O)c1cc(OC)c(OC)cc1NC(=O)C(C)Sc1ccc(C)cc1` (stereo not given), `Cc1cc(C)c(NC(=O)COC(=O)c2cccc3c2C(=O)c2ccccc2C3=O)c(C)c1` is higher in inhibition: -9.85% for the first, 3.94% for the second.

Going from `CC1(C)C2CC=C(CN3CCC(O)CC3)C1C2` (stereo not given) to `Cc1ccc(OCC(=O)N2CCC(N3CC(C)CC(C)C3)CC2)cc1` (stereo not given), the inhibition rises from 4.73% to 17%.

Going from `O=C(Nc1ccc(Cl)cc1)Nc1ccccn1` to `C/C(=N\NC(=O)c1ccc(Cl)cc1)c1ccccn1`, the inhibition rises from -13.9% to -5.53%.

Going from `COc1ccc(CNC(=O)Cn2nc(C(F)(F)F)c(Br)c2C)cc1` to `Cc1nn(Cc2ccc(Cl)cc2)c(C)c1NC(=O)CCCn1nc(C)c([N+](=O)[O-])c1C`, the inhibition rises from -1.07% to 10.9%.

Compared with `Nc1ccc(NC(=S)Nc2ccccc2)cc1`, `Cc1ccc(NC(=S)NCc2ccccn2)cc1` is lower in inhibition: 8.73% for the first, -14.7% for the second.

Going from `CC(C)(C)c1ccc(C(=O)NCCCNC(=O)c2ccccn2)cc1` to `O=C(NCCNC(=O)c1ccccn1)c1ccc(F)cc1`, the inhibition rises from 0.93% to 4.55%.

First: CCOc1ccc(OCc2ccc(C(=O)N/N=C(\C)c3ccccn3)cc2)cc1
Second: COc1ccc(C(=O)NCCc2nnc3ccc(SCC(=O)Nc4ccccc4)nn23)cc1
The inhibition of the first is higher: -8.32% for the first, -20% for the second.

First: CSc1ccc(CN(C)C(=O)c2cc(Cl)c3c(c2)OCCO3)cc1
Second: CN(CC(=O)Nc1ccccc1C(=O)NC1CC1)Cc1ccc(N(C)C)cc1
The inhibition of the first is lower: 0.05% for the first, 0.15% for the second.

First: Cc1ccc(C)c(S(=O)(=O)N2CCN(C(=O)CCNS(=O)(=O)c3ccc(C)c(C)c3)CC2)c1
Second: Cc1ccc(Nc2ccc(S(=O)(=O)N3CCOCC3)cc2[N+](=O)[O-])c(C)c1
The inhibition of the first is lower: 5.37% for the first, 11.1% for the second.

First: Cc1ccc2nc(-c3cccc(S(=O)(=O)N4CCCC4)c3)cn2c1
Second: Cc1ccc(NC(=O)c2cc(S(=O)(=O)N3CCCC3)cn2C)cc1
The inhibition of the first is lower: -1.58% for the first, 2.93% for the second.

Compared with `COc1ccc(C(=O)NCCc2c[nH]c3ccccc23)cc1S(=O)(=O)N1CCCCC1C` (stereo not given), `C/C(=N\NC(=O)C1CCCN(S(=O)(=O)c2ccccc2)C1)c1ccncc1` (stereo not given) is lower in inhibition: -1.05% for the first, -23.8% for the second.

Going from `Cc1c(-c2ccccc2)nc2ccccc2c1C(=O)Nc1ccncc1` to `O=C(Nc1ccc2c(c1)C(=O)c1ccccc1-2)c1ccccc1`, the inhibition falls from -4.14% to -5.09%.

First: CC(=O)N1CCN(c2ccc(NCc3ccc(Br)o3)cc2)CC1
Second: CC(=O)N1CCN(c2ccc(NCc3ccc(-c4cccc(Cl)c4)o3)cc2)CC1
The inhibition of the first is lower: 6.1% for the first, 23.9% for the second.

Going from `C=CCn1c(CC(=O)Nc2ccc(C)cc2C)nnc1SCC(=O)N1CCOCC1` to `Cc1cccc(C(=S)N2CCOCC2)n1`, the inhibition rises from -7.34% to -4.89%.

First: C/C(=C\c1ccccc1)CN1CCN(c2cccc(Cl)c2)CC1
Second: Oc1c(CN2CCN(c3ccccc3)CC2)cc(Br)c2cccnc12
The inhibition of the first is lower: -1.4% for the first, 14.4% for the second.

Going from `Cc1ncc(N=Nc2ccccc2)c(-c2ccccc2)n1` to `COc1ccc(-c2nc(C)ncc2N=Nc2ccccc2)cc1`, the inhibition rises from 23.1% to 24.1%.

Compared with `Cc1ncc(N=Nc2ccc(F)cc2)c(-c2ccc(Cl)cc2)n1`, `COc1ccc(N=Nc2nc(-c3ccccc3)c(-c3ccccc3)[nH]2)cc1` is higher in inhibition: 10.6% for the first, 13.8% for the second.

Compared with `CSC1=N/C(=C/c2ccc(-n3cncn3)cc2)C(=O)N1`, `Cc1ccc2c(c1)oc(=O)n2CC(=O)c1ccccc1` is lower in inhibition: 18.2% for the first, -20.6% for the second.

First: CC(=NNC(=S)N1CCN(c2ccccn2)CC1)c1ccccn1
Second: CC(=NNC(=S)N1CCCCCC1)c1cccc2cccnc12
The inhibition of the first is lower: 15.8% for the first, 25.3% for the second.

First: C/C(=N/O)c1ccccn1
Second: Oc1ccccc1Nc1ccccn1
The inhibition of the first is higher: 1.41% for the first, -5.39% for the second.

Compared with `CSC(=S)N/N=C(\C)c1ccccc1`, `CSC(=S)N/N=C(\C)c1ccc(Br)cc1` is lower in inhibition: -5.26% for the first, -6.45% for the second.

First: S=C(Nc1ccc2nc(-c3ccccn3)c(-c3ccccn3)nc2c1)N1CCCCC1
Second: S=C(Nc1ccccc1)N1CCN(C2CCCCC2)CC1
The inhibition of the first is lower: -3.09% for the first, 11.4% for the second.

Going from `CC(=NNC(=S)N1CC2CCC(CC2)C1)c1cccc(C)n1` to `C/C(=N\NC(=O)C1CCCN(S(=O)(=O)c2ccccc2)C1)c1cccnc1` (stereo not given), the inhibition falls from 23.1% to -20.5%.

Compared with `O=C(CN1C(=O)c2ccc([N+](=O)[O-])cc2C1=O)Nc1ccccc1N1CCCC1`, `Cc1cccc(C)c1NC(=O)C(NC(=O)CN1C(=O)c2ccccc2C1=O)c1ccccc1` (stereo not given) is higher in inhibition: -7.2% for the first, -3.98% for the second.

First: Cc1ccsc1/C=N/Nc1nc(=O)[nH]nc1C
Second: Cc1cccn2c(=O)c(C(=O)NC3CCCCC3)c(O)nc12
The inhibition of the first is higher: 12% for the first, 5.08% for the second.

First: O=[N+]([O-])c1cc([N+](=O)[O-])c(Oc2ccc(Br)cc2Br)cc1NN1CCCCC1
Second: Cc1ccccc1Nc1ccc(S(=O)(=O)N2CCOCC2)cc1[N+](=O)[O-]
The inhibition of the first is lower: -0.23% for the first, 12.2% for the second.

Going from `NCCCC[C@H](N)c1nnc([C@H](CCC(=O)O)NC(=O)C2CCNCC2)o1` to `CCOC(=O)CC1CCCCN1C(=O)c1ccc2nc(CCOC)oc2c1` (stereo not given), the inhibition falls from 11.3% to 1.79%.

First: C[C@H]1CN([C@@H](C)CO)C(=O)c2cccc(NC(=O)c3ccncc3)c2O[C@H]1CN(C)C(=O)Nc1ccccc1
Second: Nc1ccc(NC(=O)c2ccccc2)c2c1C(=O)c1ccccc1C2=O
The inhibition of the first is lower: -10.3% for the first, 24.3% for the second.

Compared with `S=C(NCc1ccccc1)N1CCN(C2CCCCC2)CC1`, `CC(C(=O)NC1CCCCCC1)N(c1ccccc1)S(C)(=O)=O` (stereo not given) is higher in inhibition: -12% for the first, 7.2% for the second.

First: CC(=O)C1=C(O)C(=O)N(CCC(=O)O)C1c1ccccc1[N+](=O)[O-] (stereo not given)
Second: O=C(O)c1ccccc1C(=O)c1ccc(F)c(F)c1
The inhibition of the first is lower: -13.3% for the first, 3.3% for the second.

Compared with `O=C(O)COc1ccc(S(=O)(=O)NCCc2ccccc2)cc1`, `CCOc1ccc(NS(=O)(=O)c2ccc(C(=O)NCC(C)(C)N3CCOCC3)cc2)cc1` is lower in inhibition: -12% for the first, -14.4% for the second.

First: c1ccc(Nc2ccccn2)nc1
Second: S=C(NCc1ccccc1)NCc1ccccn1
The inhibition of the first is lower: -3.53% for the first, 1.05% for the second.

First: O=C(NCCCNC(=O)c1cccnc1)c1ccc(Cl)cc1
Second: O=C(c1ccc(Cl)cc1)C1CCCN(Cc2cccc3cccnc23)C1 (stereo not given)
The inhibition of the first is higher: -0.27% for the first, -0.71% for the second.

Compared with `Cc1cc(Cl)ccc1OCC(=O)O`, `C=C(CC)C(=O)c1ccc(OCC(=O)O)c(Cl)c1Cl` is higher in inhibition: -1.09% for the first, 0.79% for the second.

Going from `O=C(COC(=O)COc1ccc(Cl)cc1Cl)NC1CC1` to `CCOC(=O)C1CCCN(C(=O)/C=C/c2ccc(Cl)cc2)C1` (stereo not given), the inhibition falls from 0.21% to -12.8%.

First: Nc1c(Br)cc(Br)c2c1C(=O)c1c(cccc1S(=O)(=O)O)C2=O
Second: Oc1c(Br)cc(Br)c2cccnc12
The inhibition of the first is higher: 5.84% for the first, -9.24% for the second.

Going from `O=C(CCCC(=O)N/N=C\c1ccccn1)N/N=C\c1ccccn1` to `Oc1ccccc1C=NNC(=S)NN=Cc1ccccc1O`, the inhibition rises from -2.81% to 16.5%.

Going from `CCN1CCN(Cc2nc3cc(NC(=O)COc4ccc([N+](=O)[O-])cc4)ccc3n2C)CC1` to `COc1cccc(S(=O)(=O)Nc2ccc(C(=O)N3CCN(C(=O)c4ccco4)CC3)cc2)c1`, the inhibition rises from 0.32% to 5.1%.

First: CC(=O)c1ccc(N(CC(=O)NCC2CCCO2)C(=O)CCC(=O)Nc2cc(C)on2)cc1 (stereo not given)
Second: O=C(O)C1C2C=CC(C2)C1C(=O)Nc1ccc(Cl)c(Cl)c1 (stereo not given)
The inhibition of the first is lower: -8.06% for the first, 1.34% for the second.

Compared with `NC(=S)N/N=C/c1ccccc1`, `NC(=S)N/N=C/c1cccc(/C=N/NC(N)=S)c1` is higher in inhibition: -0.87% for the first, -0.05% for the second.

Going from `COC(=O)c1cccc(/C=N/NC(N)=S)c1O` to `O=C(O)c1ccc2cccnc2c1O`, the inhibition rises from -14.3% to -0.15%.

`COC(=O)C=CC(=NNc1ccccc1)c1ccccc1` gave an inhibition of 3.06%.
